Measurements from PubChem BioAssay (NCATS).
The source made the active and inactive calls. Calls follow the shape of the full dose curve.

Assay: qHTS drug screen for cell cycle checkpoint inhibitors in PARPi-resistant BRCA-mutant ovarian cancer cell lines. (AID 1963452)
Conditions: PEO1/OlaR viability, CellTiter-Glo luminescence, 96 h; for Z-AUC: stronger effect = lower value
Excerpt: Women's Malignancies Branch, Center for Cancer Research (CCR),
National Cancer Institute (NCI), National Institutes of Health (NIH), Bethesda, MD
Poly (ADP-ribose) polymerase inhibitors (PARPis) have changed the treatment paradigm in breast cancer gene (BRCA) - mutant high-grade serous ovarian carcinoma (HGSC). However, most patients eventually develop resistance to PARPis, highlighting an unmet need for improved therapeutic strategies. Using high-throughput drug screens, we identified ataxia telangiectasia and rad3-related protein/checkpoint kinase 1 (CHK1) pathway inhibitors as cytotoxic and further validated the activity of the CHK1 inhibitor (CHK1i) prexasertib in PARPi-sensitive and -resistant BRCA-mutant HGSC cells and xenograft mouse models. CHK1i monotherapy induced DNA damage, apoptosis, and tumor size reduction. We then conducted a phase 2 study (NCT02203513) of prexasertib in patients with BRCA-mutant HGSC. The treatment was well tolerated but yielded an objective response rate of 6% (1 of 17; one partial response) in patients with previous PARPi treatment. […] BRCA reversion mutation in previously PARPi-treated BRCA-mutant patients was not associated with resistance to CHK1i.
Among others, 1082 oncology drugs, both approved and investigational, were prioritized based on their status in clinical trial development. […] Drugs with average Z-AUC values less than -1.0 in all three cell lines were classified as "hits" resulting in 151 oncology drug hits. The screen also confirmed cross-resistance between olaparib and other PARPis (rucaparib, niraparib, and talazoparib) in PARPi-resistant PEO1/OlaR and PEO4.
[1] G. L. Lin, K. M. Wilson, M. Ceribelli, B. Z. Stanton, P. J. Woo, S. Kreimer, E. Y. Qin, X. Zhang, J. Lennon, S. Nagaraja, P. J. Morris, M. Quezada, S. M. Gillespie, D. Y. Duveau, A. M. Michalowski, P. Shinn, R. Guha, M. Ferrer, C. Klumpp-Thomas, S. Michael, C. McKnight, P. Minhas, Z. Itkin, E. H. Raabe, L. Chen, R. Ghanem, A. C. Geraghty, L. Ni, K. I. Andreasson, N. A. Vitanza, K. E.Warren, C. J. Thomas, M. Monje, Therapeutic strategies for diffuse midline glioma from high-throughput combination drug screening. Sci. Transl. Med. 11, (2019).
[2] T. M. Yamamoto, A. McMellen, Z. L. Watson, J. Aguilera, R. Ferguson, E. Nurmemmedov, T. Thakar, G. L. Moldovan, H. Kim, D. M. Cittelly, A. M. Joglar, E. P. Brennecke, H. Wilson, K. Behbakht, M. J. Sikora, B. G. Bitler, Activation of Wnt signaling promotes olaparib resistant ovarian cancer. Mol. Carcinog. 58, 1770 - 1782 (2019).
PROTOCOL TABLE (as described by Inglese J, Shamu CE and Guy RK. 2007)
SEQUENCE No. (e.g., 1, 2, 3, etc.); […] (e.g., Cells, Incubation, Reagent, etc.); VALUE; DESCRIPTION.
1; Compounds; 20nL; 1536-well white tissue culture-treated plates.
2; Cells; 5 uL; PEO1, PEO4, and PEO1/OlaR cells at 600 cells per well.
3; Incubation; 96 hr; 37C, 95% humidity, 5% CO2.
4; Reagent; 3 uL; CellTiter-Glo (Promega).
5; Incubation; 15 min; room temperature.
6; Detection; Luminescence, PHERAstar (BMG Labtech) plate reader.
NOTES (numbers refer to Sequence numbers above)
1. MIPE 5.0 compounds were acoustically dispensed by Echo Acoustic Liquid Handler (Beckman Coulter Life Sciences). Each compound was plated at an 11-point concentration range with 1:3 dilution. Bortezomib, a proteasome inhibitor (final concentration, 20 uM), was used as a positive.
2. PEO1, PEO4, and PEO1/OlaR were trypsinized and dispensed in 5 uLof growth medium using a Multidrop Combi dispenser at a density of 600 cells per well to allow compounds to be present during the exponential growth phase.
3. Plates were incubated for 96 hours at standard incubator conditions and covered by a stainless steel gasketed lid to prevent evaporation.
4. Three microliters of CellTiter-Glo (Promega) were added to each well.
5. Plates were incubated at room temperature for 15 min with a stainless-steel lid in place.
6. Luminescence readings were taken using PHERAstar (BMG Labtech). […]

[1] = measured here: PEO1 parental Z-AUC
Potency is read from the fitted curve at half-maximal effect.

For COc1cc(OC)c(/C=C/S(=O)(=O)Cc2ccc(OC)c(NCC(=O)O)c2)c(OC)c1, the Potency was 0.0195 µM (active), the Z-AUC [1] was -2.09 and the Z-AUC (measured here: PEO4 Z-AUC) was -1.96.

With CCN1CCN(Cc2ccc(NC(=O)Nc3ccc(Oc4cc(NC)ncn4)cc3)cc2C(F)(F)F)CC1 the Potency was 4.9 µM (active), the Z-AUC [1] was -1.75 and the Z-AUC (measured here: PEO4 Z-AUC) was -1.71.

With CO[C@@H](C)Cn1c(=O)n(C)c2cnc3ccc(-c4cncc(C(C)(C)O)c4)cc3c21 the Potency was 2.19 µM (active), the Z-AUC [1] was -2.24 and the Z-AUC (measured here: PEO4 Z-AUC) was -2.14.

With CCNCc1nc2c(N)nc3ccccc3c2n1CC(C)(C)O the Z-AUC was -0.12 (inactive), the Z-AUC [1] was 0.65 and the Z-AUC (measured here: PEO4 Z-AUC) was 0.404.

For Cc1cc(O)c(-c2ccc([C@@H](C)CN(C)C)cc2)c2c1[nH]c(=O)c1sccc12, the Z-AUC was -1.8 (inactive), the Z-AUC [1] was -2.07 and the Z-AUC (measured here: PEO4 Z-AUC) was -2.02.

With CCN1CCN(Cc2ccc(NC(=O)c3ccc(C)c(NC(=O)c4cncc(-c5cccs5)c4)c3)cc2C(F)(F)F)CC1 the Z-AUC was -1.84 (inactive), the Z-AUC [1] was -1.46 and the Z-AUC (measured here: PEO4 Z-AUC) was -0.887.

In the case of CNCc1ccc(-c2cc(-c3nc(-c4ccc(S(=O)(=O)C(C)C)cc4)cnc3N)on2)cc1, the Z-AUC is reported as 0.146 (inactive), the Z-AUC [1] is reported as 0.477 and the Z-AUC (measured here: PEO4 Z-AUC) is reported as 0.605.

With Cc1ccc(-c2ccc3c(ccc4sc5c(c43)NC[C@@H](C)NC5=O)n2)cn1 the Z-AUC was -0.119 (inactive), the Z-AUC [1] was 0.305 and the Z-AUC (measured here: PEO4 Z-AUC) was -0.383.

For CO[C@H]1C[C@@H]2CC[C@@H](C)[C@@](O)(O2)C(=O)C(=O)N2CCCC[C@H]2C(=O)O[C@H]([C@H](C)C[C@@H]2CC[C@@H](OP(C)(C)=O)[C@H](OC)C2)CC(=O)[C@H](C)/C=C(\C)[C@@H](O)[C@@H](OC)C(=O)[C@H](C)C[C@H](C)/C=C/C=C/C=C/1C, the Z-AUC was 0.099 (inactive), the Z-AUC [1] was 0.103 and the Z-AUC (measured here: PEO4 Z-AUC) was -0.0432.

In the case of COc1ccc(Cl)c(Nc2nc3ccccc3nc2NS(=O)(=O)c2cccc(NC(=O)C(C)(C)N)c2)c1, the Z-AUC is reported as -0.00434 (inactive), the Z-AUC [1] is reported as 0.542 and the Z-AUC (measured here: PEO4 Z-AUC) is reported as 0.742.

For Cc1ccc(NC(=O)Nc2cc(C(F)(F)F)ccc2F)cc1Nc1ccc2c(c1)NC(=O)/C2=C\c1ccc[nH]1, the Z-AUC was 0.377 (inactive), the Z-AUC [1] was 0.106 and the Z-AUC (measured here: PEO4 Z-AUC) was 0.2.

For CN1CCN(c2ccc(C(=O)Nc3n[nH]c4ccc(Cc5cc(F)cc(F)c5)cc34)c(NC3CCOCC3)c2)CC1, the Z-AUC was -0.903 (inactive), the Z-AUC [1] was -1.2 and the Z-AUC (measured here: PEO4 Z-AUC) was -1.38.

In the case of CN(C)C/C=C/C(=O)Nc1cccc(C(=O)Nc2cccc(Nc3ncc(Cl)c(-c4c[nH]c5ccccc45)n3)c2)c1, the Z-AUC is reported as -1.57 (inactive), the Z-AUC [1] is reported as -1.76 and the Z-AUC (measured here: PEO4 Z-AUC) is reported as -1.32.

For CC(C)[C@@H](CS(=O)(=O)C(C)C)N1C(=O)[C@@](C)(CC(=O)O)C[C@H](c2cccc(Cl)c2)[C@H]1c1ccc(Cl)cc1, the Z-AUC was 1.18 (inactive), the Z-AUC [1] was 1.37 and the Z-AUC (measured here: PEO4 Z-AUC) was 1.87.
